A selection: hits, their analogues and other compounds. The true share with any hit is near 4.9%.
USP10 block = inhibitors of human USP10 deubiquitinase | Ubiquitin carboxyl-terminal hydrolase 10 (Homo sapiens), Q14694 | purified USP10, Ub-rhodamine fluorescence, 60 min | inhibition, % at 20 µM | actives 1.1% (n = 47,000)
OTUD3 block = inhibitors of human OTUD3 deubiquitinase; inhibition, % at 25 µM; OTU domain-containing protein 3 (Homo sapiens), Q5T2D3; purified OTUD3, Ub-rhodamine fluorescence, 2 h; actives 0.7% (n = 47,000); AID 1645858, 2021
UCHL1 inh = inhibitors of human UCHL1 deubiquitinase; Ubiquitin carboxyl-terminal hydrolase isozyme L1 (Homo sapiens), P09936; purified UCHL1, Ub-rhodamine cleavage fluorescence; inhibition, % at 20 µM; actives 0.2% (n = 47,000)
USP8 block = inhibitors of human USP8 deubiquitinase; Ubiquitin carboxyl-terminal hydrolase 8 (Homo sapiens), P40818; purified USP8, Ub-rhodamine cleavage fluorescence, 30 min; inhibition, % at 20 µM; actives 4.2% (n = 47,000)
USP7 block = inhibitors of human USP7 deubiquitinase | Ubiquitin carboxyl-terminal hydrolase 7 (Homo sapiens), Q93009 | purified USP7, Ub-rhodamine cleavage fluorescence | inhibition, % at 20 µM | actives 0.3% (n = 47,000) | AID 1645854, 2021
Of the large screens only hits and unclear results are named; the others gave an inactive call. No stated cut-off is given here; in the data, active means inhibition above about 30%; inactive means the rest.

CN(C(=O)c1cccc2cccnc12)c1nc2c(s1)CCc1occc1-2	USP8 block 63.8
Cc1ccc2[nH]c(=O)c(-c3noc(-c4cccnc4)n3)cc2c1	none
O=C(NCC(=O)N1CCc2[nH]c3ccccc3c2C1)c1ccc(F)cc1	none
Cc1cccc(NC(=O)CSc2nnc(-c3n[nH]c4c3CCC4)n2N)c1C	USP8 block 51
COc1ccc(CCC(=O)Nc2ccc3nc(N4CCN(c5ncccn5)CC4)cc(C)c3c2)cc1	USP8 block 36
O=C1CC(C(=O)Nc2ccc(F)cc2)n2nc(SCc3ccccc3)nc2N1 (stereo unspecified)	none
CCC(=O)Oc1cn(-c2ccc(C(C)C)cc2)c2nc(CC)n3c4ccccc4nc3c12	USP8 block 47
CC(C(=O)NC1CCCC1)N1CCN(c2ccccn2)CC1 (stereo unspecified)	none
COc1ccc(N(C)C(=O)c2cc3c(=O)n(C)c4ccccc4n3n2)cc1	USP8 block 82.2
COc1cccc(C(=O)Nc2ccc3nc(N4CCN(c5ncccn5)CC4)cc(C)c3c2)c1OC	USP8 block 59
CCCCc1nc2ccccc2n2c(-c3ccccc3)c3c(=O)n(C)c(=O)n(C)c3c12	none
Oc1cc(OCCN2CCCCC2)ccc1-c1[nH]ncc1-c1ccccc1	USP8 block 66
Cc1sc(C)c(S(=O)(=O)N2CCCC2)c1-c1cc(C(F)(F)F)on1	none
COc1ccc(C2C3=C(CC(c4ccco4)CC3=O)Nc3ccccc3N2C(C)=O)cc1 (stereo unspecified)	USP8 block 55.7
COc1cccc(C(=O)Nc2nonc2-c2ccc(C(C)C)cc2)c1	USP8 block 44
COc1cccc(C(=O)C2CC2c2ccc(Cl)cc2)c1 (stereo unspecified)	none
Cc1ccnc(NS(=O)(=O)c2ccc(NC(=O)c3ccc(S(=O)(=O)N(C)Cc4ccccc4)cc3)cc2)n1	USP10 block 42, USP8 block 40
Cc1ccc(Cn2nnc3c(=O)[nH]c(C4CCN(S(=O)(=O)c5ccc(S(=O)(=O)NC6CC6)cc5)CC4)nc32)cc1	none
N#Cc1ccc(C(=O)Nc2ccc3c(N4CCCC4)ncnc3c2)cc1	none
O=C(COC(=O)c1ccc2[nH]c3c(c2c1)CCCC3)Nc1ccc2c(c1)OCO2	USP8 block 40.8
O=C(Nc1cccc(-c2nc3cnccc3o2)c1)c1ccc(Br)o1	USP8 block 66
CCOC(=O)c1c2ccc(OCC(=O)NCc3ccco3)cc2n2ccccc12	USP8 block 63
CCOc1ccccc1NC(=O)C1CC(=O)Nc2nc3ccccc3n21 (stereo unspecified)	USP8 block 39
COc1ccc(C(=O)C2CC(=O)Nc3c2c(C)nn3-c2ccc(Br)cc2)cc1 (stereo unspecified)	USP8 block 30
Cc1cc(C)n(CC2CCCCN2C(=O)CCc2nccs2)n1 (stereo unspecified)	none
O=C(CC(C(=O)c1ccccc1)c1cccs1)c1ccc(Cl)cc1 (stereo unspecified)	none
Cc1cccc(/C=C/c2nc3ccc([N+](=O)[O-])cc3s2)c1	USP8 block 87.4
COc1ccc(CN2CCCC23CCCN(C(=O)CCc2cccnc2)C3)cc1F (stereo unspecified)	OTUD3 block 44
COc1ccc(-n2nc(C)c3c2NC(=O)CC3C(=O)c2ccc3c(c2)OCO3)cc1 (stereo unspecified)	none
Cc1cc(C)c(NC(=O)CS(=O)(=O)c2cn(CC(=O)N3CCC(C)CC3)c3ccccc23)c(C)c1	none
CC(C)NC(=O)N1CCN2C(=O)c3ccccc3[C@H]2C1	none
O=C(Cn1cnc(-c2noc(-c3cccc(F)c3)n2)c1)Nc1ccccc1	USP8 block 64.5
CC(C)C(=O)N1C[C@@H]2CN(Cc3cccc(F)c3)[C@@H]2C1	none
Cc1ccccc1OCc1nc2c3c(C)c(C)oc3ncn2n1	none
Cc1ccc(NC(=O)Cc2nnc3c(-c4nc(C5CC5)no4)cccn23)c(C)c1	USP8 block 65
CCn1cc2c(n1)c(=O)n(Cc1ccccc1)c(=O)n2CC(=O)Nc1ccc(OC)cc1	USP10 block 47, USP8 block 68
CCc1ccccc1NC(=O)N1CCC(c2nc3c(nnn3Cc3ccc(F)cc3)c(=O)[nH]2)CC1	none
CCn1c(CCNC(=O)c2ccc(C)c(C)c2)nc2cccnc21	none
COc1ccc(-c2cc(C(=O)Nc3n[nH]c4nc(C)ccc34)[nH]n2)c(OC)c1	USP8 block 56
N#Cc1ccc(NC(=O)Nc2cccn(Cc3ccc(F)cc3)c2=O)cc1	USP10 block 37, USP8 block 95
CCC(C(=O)Nc1ccc(-c2nc3cccnc3s2)cc1)c1ccccc1 (stereo unspecified)	USP8 block 36
CCn1cc(S(=O)(=O)NCc2ccccc2)c2cccnc21	USP8 block 35
O=C(Cn1c(=O)[nH]c2ccccc2c1=O)NCc1ccccc1Cl	USP8 block 55.4
Cc1nc2c(c(-c3ccc(O)cc3)n1)CCNCC2	USP8 block 45.7
Cc1ccccc1C(CC(=O)Nc1ccc2c(c1)OCO2)n1cccc1 (stereo unspecified)	none
CCc1cccc(C)c1NC(=O)Cn1c(C(C)NC(=O)c2ccc(C)cc2)nc2ccccc21 (stereo unspecified)	USP10 block 44.5, USP8 block 75.1
COc1ccc(C(=O)Nc2ccc(CN3CCOCC3)cc2)cc1[N+](=O)[O-]	none
Cc1cccc(N2C(=O)/C(=C\c3cc(C#N)n(C)c3C)c3ccccc3C2=O)c1	USP10 block 35, USP8 block 56
CC1CCN(c2nnc(-c3nc(C4CC4)no3)c3ccccc23)CC1	OTUD3 block 31.0
O=c1[nH]c(-c2cccnc2)nc2c1CCN(Cc1[nH]c3ccccc3c1Cl)C2	USP8 block 37
O=C(O)CC1(c2ccc(F)cc2)C2CC3CC(C2)CC1C3 (stereo unspecified)	USP8 block 33
Cc1ccc(C2CC(=O)C3=C(C2)Nc2ccccc2N(C(=O)c2ccccc2)C3c2ccccc2)cc1 (stereo unspecified)	USP8 block 30.5
CCOc1ccccc1NC(=O)Cn1c(=O)n(CCCC(=O)NCc2ccc(C)cc2)c(=O)c2sccc21	USP10 block 56, USP8 block 47, USP7 block 36
Cc1ccc(Cn2cc(C(=O)Nc3ccccc3C(N)=O)ccc2=O)cc1	USP8 block 54
CCOc1ccc(NC(=O)Cn2c(=O)n(CC(=O)NCc3ccc(C)cc3)c(=O)c3sccc32)cc1	none
O=c1cc(CN2CCc3ccccc32)cc[nH]1	USP8 block 33
Cn1c2ccc(F)cc2c2ncn(Cc3ccc4c(c3)OCO4)c(=O)c21	USP8 block 32
NS(=O)(=O)c1cc(C(=O)OCC(=O)Nc2ccc(N3CCOCC3)cc2)ccc1Cl	none
COc1ccc(/C=C/C(=O)Nc2cccc(S(=O)(=O)Nc3ccccc3Cl)c2)c(OC)c1	USP10 block 62, USP8 block 66
CCN(CCO)c1ncnc2c1sc1nc(-c3ccccc3)c3c(c12)CCC3	none
